PubChem BioAssay (Tox21)
Results filed as inconclusive are left out. Calls of active or inactive are those of the source. Unless noted, the call rests on the fitted dose curve; in most records, active means well fitted curve in the direction sought with a large enough effect in the repeat runs; inconclusive means weak or mixed curves; inactive means no such curve, though single readings can be large; an effect the other way counts as inactive or inconclusive.

What was measured:
[1] = qHTS assay for small molecule agonists of the p53 signaling pathway (AID 651631; calls by dose curve; further: nearly all actives have a fitted effect of over 15% in size); settings: HCT-116 p53RE-bla reporter, beta-lactamase FRET ratio, 16 h; series mostly up to 73.3 µM
Summary of the method: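 Fluorescence intensity from cleaved LiveBLAzer B/G substrate (2 h, room temperature) served as the signal. Beforehand, HCT-116 reporter cells bearing p53 response elements were treated 16 h at 37 °C with DMSO-dissolved compounds.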

[2] = qHTS assay for small molecules that induce genotoxicity in human embryonic kidney cells expressing luciferase-tagged ATAD5 (AID 651632); settings: HEK293T ATAD5-luciferase induction, 16 h; series mostly up to 83.3 µM; further: nearly all actives have a fitted effect of over 15% in size
Summary of the method: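 Quantitative HTS in HEK293T expressing luciferase-tagged ATAD5, whose levels rise upon DNA damage. Exposure ran 16 hr at 37C and 5% CO2, with luminescence read 30 min after Amplite addition at room temperature.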

[3] = qHTS assay for small molecules that induce genotoxicity in human embryonic kidney cells expressing luciferase-tagged ATAD5 - cell viability (AID 651634; calls by dose curve; further: nearly all actives have a fitted effect of over 25% in size); settings: HEK293T ATAD5-luc cells viability, CellTiter-Fluor, 15.5 h; series mostly up to 83.3 µM
Summary of the method: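 After 15.5 hr incubation with compound at 37C, 5% CO2, HEK293T ATAD5-luciferase cells received CellTiter-Fluor reagent; fluorescence intensity was quantified following 30 min at 37C.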

[4] = qHTS assay for small molecule disruptors of the mitochondrial membrane potential - cell viability (AID 720634; calls by dose curve;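 further: human HepG2 liver cancer cells; nearly all actives have a fitted effect of over 20% in size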); settings: HepG2 viability, ATP luminescence (CellTiter-Glo), 1 h; series mostly up to 83.2 µM
Summary of the method: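 ATP-based luminescent viability readout (CellTiter-Glo, 30 min, room temperature) in HepG2 cells multiplexed with the m-MPI membrane potential dye; compound exposure lasted 1 hr at 37 C.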

[5] = qHTS assay to test for compound auto fluorescence at 590 nm (red) in HepG2 cells (AID 720674); settings: HepG2 autofluorescence, red 540/590 nm, 1 h; series mostly up to 91.3 µM
Summary of the method: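 Red autofluorescence (Ex/Em 540/590 nm, Rose Bengal sodium equivalents) was measured in HepG2 cells, 2,000 per well in MEM plus 10% FBS, plated overnight at 37 C. Readings were taken 1 hr after adding 23 nL compound or DMSO, at 37 C and 5% CO2.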

[6] = qHTS assay to test for compound auto fluorescence at 535 nm (green) in HepG2 cells (AID 720675); settings: green autofluorescence 485/535 nm, 1 h; series mostly up to 91.3 µM
[7] = qHTS assay to test for compound auto fluorescence at 460 nm (blue) in HEK293 cells (AID 720678); settings: blue autofluorescence 405/460 nm; series mostly up to 91.3 µM
Summary of the method: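 Blue read-out at excitation 405 nm and emission 460 nm follows overnight compound exposure of HEK293 cells at 37C in 5% CO2. Activity is given as auto fluorescence equivalency to triamterene.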

[8] = qHTS assay to test for compound auto fluorescence at 535 nm (green) in HEK293 cells (AID 720680); settings: green autofluorescence 485/535 nm; series mostly up to 91.3 µM
[9] = qHTS assay to test for compound auto fluorescence at 460 nm (blue) in HEK293 cell free culture (AID 720681); settings: cell-free medium, autofluorescence 405/460 nm (blue); series mostly up to 91.3 µM
Summary of the method: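 Blue fluorescence (Ex 405/Em 460 nm, triamterene-equivalent) was read immediately after pin transfer of compound or DMSO into medium (DMEM, 10% FBS) without cells.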

[10] = qHTS assay to test for compound auto fluorescence at 535 nm (green) in HEK293 cell free culture (AID 720682); settings: cell-free medium, green autofluorescence 485/535 nm, hits give high values; series mostly up to 91.3 µM
Summary of the method: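 Intrinsic compound fluorescence is measured in culture medium containing 10% FBS, with excitation at 485 nm and detection at 535 nm, referenced to fluorescein.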

[11] = qHTS assay to test for compound auto fluorescence at 590 nm (red) in HEK293 cell free culture (AID 720683); settings: cell-free medium autofluorescence, Ex540/Em590 red; series mostly up to 91.3 µM
Summary of the method: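 Red-channel autofluorescence of compounds in culture medium (DMEM, 10% FBS), no cells, measured at 540/590 nm. Rose Bengal sodium is the reference fluorophore for equivalence.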

[12] = qHTS assay to test for compound auto fluorescence at 590 nm (red) in HepG2 cell free culture (AID 720684); settings: cell-free medium autofluorescence, red 540/590 nm; series mostly up to 91.3 µM
Summary of the method: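 No cells present: MEM + 10% FBS only. Compound pinned in, red label read (540/590 nm). Activity = fluorescence equivalent to Rose Bengal sodium.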

[13] = qHTS assay to test for compound auto fluorescence at 460 nm (blue) in HepG2 cell free culture (AID 720685); settings: Cell-free culture medium, blue autofluorescence 405/460 nm; series mostly up to 91.3 µM
Summary of the method: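 Cell-free plates of MEM plus 10% FBS received 23 nL compound or DMSO vehicle; blue-channel (405/460 nm) intensity scored against triamterene as reference fluorophore.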

[14] = qHTS assay to test for compound auto fluorescence at 535 nm (green) in HepG2 cell free culture (AID 720686); settings: Cell-free medium, green autofluorescence 485/535 nm; series mostly up to 91.3 µM
[15] = qHTS assay to test for compound auto fluorescence at 460 nm (blue) in HepG2 cells (AID 720687); settings: autofluorescence 405/460 nm, 1 h; series mostly up to 91.3 µM
Summary of the method: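 Blue-channel autofluorescence (Ex/Em 405/460 nm, triamterene-equivalent) was measured after 1 hr compound exposure at 37 C, 5% CO2. Cells were HepG2, plated overnight at 37 C in MEM plus 10% FBS.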

[16] = biological target: Glucocorticoid receptor (Homo sapiens) (UniProt P04150); assay: qHTS assay to identify small molecule agonists of the glucocorticoid receptor (GR) signaling pathway (AID 720691; active means well fitted activation curve with a large enough effect in the signal ratio in the repeat runs, not every such curve was filed as active; the % refers to the signal ratio); settings: GR-bla HeLa, beta-lactamase reporter ratio, 18 h; activation: at 62.4 µM (top of the series) unless noted
Chain of Glucocorticoid receptor (Homo sapiens) (P04150 whole entry, looked up): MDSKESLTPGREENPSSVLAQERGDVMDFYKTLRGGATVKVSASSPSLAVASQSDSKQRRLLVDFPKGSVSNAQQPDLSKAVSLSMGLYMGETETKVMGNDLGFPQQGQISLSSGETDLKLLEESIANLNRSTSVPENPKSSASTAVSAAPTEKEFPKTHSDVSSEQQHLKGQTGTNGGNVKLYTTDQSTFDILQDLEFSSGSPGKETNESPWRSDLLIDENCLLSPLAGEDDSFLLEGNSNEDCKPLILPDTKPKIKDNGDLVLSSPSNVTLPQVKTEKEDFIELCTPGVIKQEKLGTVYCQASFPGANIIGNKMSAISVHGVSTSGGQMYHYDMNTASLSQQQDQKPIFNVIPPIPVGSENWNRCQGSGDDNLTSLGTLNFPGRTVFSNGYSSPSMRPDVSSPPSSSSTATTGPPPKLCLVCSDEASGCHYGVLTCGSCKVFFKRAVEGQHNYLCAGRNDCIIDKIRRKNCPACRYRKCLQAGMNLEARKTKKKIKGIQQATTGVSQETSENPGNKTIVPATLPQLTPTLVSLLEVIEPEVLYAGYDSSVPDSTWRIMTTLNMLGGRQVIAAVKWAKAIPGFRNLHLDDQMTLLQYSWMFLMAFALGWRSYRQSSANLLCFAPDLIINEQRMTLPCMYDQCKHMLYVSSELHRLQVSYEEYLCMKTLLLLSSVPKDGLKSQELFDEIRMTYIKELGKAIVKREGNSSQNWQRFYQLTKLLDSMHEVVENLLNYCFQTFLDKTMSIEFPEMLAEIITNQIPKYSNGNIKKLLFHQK
Summary of the method: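 Cells: GR-bla HeLa, endogenous GR with stably integrated GRE-beta-lactamase reporter. Treatment 18 h, 37 C, compounds delivered in DMSO. Detection via LiveBLAzer B/G FRET substrate, 2 h RT, fluorescence intensity.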

[17] = biological target: Glucocorticoid receptor (Homo sapiens) (UniProt P04150); assay: qHTS assay to identify small molecule antagonists of the glucocorticoid receptor (GR) signaling pathway (AID 720692; active means well fitted inhibition curve with a large enough effect in the signal ratio in the repeat runs, not every such curve was filed as active; the % refers to the signal ratio); settings: GR-bla HeLa, beta-lactamase FRET ratio, dexamethasone-stimulated, 18 h; series mostly up to 58.5 µM
Summary of the method: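 Quantitative HTS in antagonist format: HeLa cells expressing endogenous GR and a stably integrated GRE-bla reporter, stimulated with 5 nM dexamethasone (final) alongside test compounds for 18 h.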

[18] = qHTS assay for small molecule disruptors of the mitochondrial membrane potential (AID 720635); settings: HepG2 mitochondrial membrane potential, Mito-MPS dye ratio; series mostly up to 83.2 µM
Summary of the method: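 Mitochondrial membrane potential tracked with Mito-MPS dye, red aggregates (ex 540/em 590 nm) against green monomers (ex 490/em 535 nm). Compound treatment 1 hr at 37C, dye 30 min in HepG2.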

[19] = qHTS assay to test for compound auto fluorescence at 590 nm (red) in HEK293 cells (AID 720679); settings: red autofluorescence 540/590 nm; series mostly up to 91.3 µM
Summary of the method: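 Red channel, Ex/Em 540/590nm; signal expressed as equivalency to Rose Bengal sodium. HEK293, 2,000 cells/well, 10% dialyzed FBS; 23 nL compound pinned after 4-5 hr attachment; overnight 37C/5% CO2 before reading.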

[20] = qHTS assay for small molecule agonists of the p53 signaling pathway - cell viability (AID 651633; calls by dose curve; further: nearly all actives have a fitted effect of over 30% in size); settings: p53RE-bla HCT-116 viability, ATP luminescence, 16 h; series mostly up to 83.3 µM
Summary of the method: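 Viability counter-read: CellTiter-Glo luminescence (30 min, room temperature) in the same p53RE-bla plates. These plates had been exposed to compounds for 16 h at 37 C.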
On the % scale 0 is the no-effect control and ±100 the full control effect.

CC(=O)c1ccc2c(c1)N(CCCN(C)C)c1ccccc1S2
inactive: Potency [1] | Potency [2] | Potency [3] | Potency [4] | fluorescence, relative to Rose Bengal [5] -0.407% [at 18.6 µM] | fluorescence, % of fluorescein control [6] 0.0535% [at 18.6 µM] | fluorescence, % of triamterene [7] -0.118% [at 18.6 µM] | fluorescence, % of fluorescein [8] -0.246% [at 18.6 µM] | fluorescence, % of fluorescent control [9] -0.103% [at 18.6 µM] | activity change [10] -0.283% [at 18.6 µM] | fluorescence, % of fluorescent control [11] -0.0325% [at 18.6 µM] | fluorescence, % of Rose Bengal [12] 0.233% [at 18.6 µM] | fluorescence, % of fluorescent control [13] 0.0422% [at 18.6 µM] | fluorescence, % of fluorescein control [14] -0.0543% [at 18.6 µM] | fluorescence, % of fluorescent control [15] -0.0528% [at 18.6 µM] | Potency [16] | Potency [17]

O=C1CCC(=O)O1
inactive: Potency [1] | Potency [2] | Potency [3] | Potency [4] | Potency [18] | Potency [5] | Potency [6] | outcome [7] | Potency [19] | outcome [8] | outcome [9] | outcome [10] | Potency [11] | Potency [12] | outcome [13] | outcome [15] | Potency [16] | Potency [17]

OC[C@H]1O[C@@H](OCCc2ccc(O)cc2)[C@H](O)[C@@H](O)[C@@H]1O
inactive: Potency [1] | Potency [2] | Potency [3] | Potency [4] | Potency [18] | Potency [5] | Potency [6] | outcome [7] | Potency [19] | outcome [8] | outcome [9] | outcome [10] | Potency [11] | Potency [12] | outcome [13] | Potency [14] | outcome [15] | Potency [16] | Potency [17]

CC(=O)NO
inactive: Potency [1] | Potency [2] | Potency [3] | Potency [4] | Potency [5] | Potency [6] | outcome [7] | outcome [8] | outcome [9] | outcome [10] | Potency [11] | Potency [12] | outcome [13] | Potency [14] | outcome [15] | Potency [16]

CN(C)c1ccc(C(c2ccccc2)c2ccc(N(C)C)cc2)cc1
inactive: Potency [1] | Potency [2] | Potency [20] | Potency [3] | Potency [6] | outcome [7] | Potency [19] | outcome [8] | outcome [9] | outcome [10] | Potency [11] | Potency [12] | outcome [13] | Potency [14] | outcome [15]

CCC(C)O (configuration not stated)
inactive: Potency [1] | Potency [20] | Potency [3] | Potency [4] | Potency [5] | Potency [6] | Potency [19] | outcome [8] | outcome [9] | outcome [10] | Potency [11] | Potency [12] | outcome [13] | Potency [14] | outcome [15] | Potency [16] | Potency [17]
